# Arbovirus anti – arbovirus infection inhibition | arbovirus infection cell-based antiviral screen | inhibition, % at 10 µM | actives 0.37% (n = 200,000) | AID 1251; in the data active = inhibition above about 30%
# L major viab – reduces viability of Leishmania major promastigotes; inhibition, % at 10 µM; actives 9% (n = 200,000); resazurin fluorescence viability; in the data active = inhibition above about 50%;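 note: promastigotes grown with compound for 44 hours at 28 °C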
# CHOP inh – blocks CHOP induction under ER stress; actives 3.8% (n = 220,000); inhibition, % at 10 µM; CHO-K1 CHOP-promoter luciferase, tunicamycin-induced, 15-18 h;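 active = compounds that reduced the stress-induced luciferase reporter signal by more than about 70% of percent inhibition, limit read from the data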
# WT yeast gro inh – growth inhibition of WT yeast, mitochondrial fusion screen | mitochondrial fusion phenotypic screen, WT strain | inhibition, % at 10 µM | actives 2.1% (n = 190,000) | AID 1362; in the data active = inhibition above about 58%; tested in S. cerevisiae
# Hits are given with their value; 0 = inactive; - = no result given. In the library only some 12% were active in any assay of this set; here they are far more common.
SMILES,Arbovirus anti,L major viab,CHOP inh,WT yeast gro inh
COc1cc2nc(N(C)C)nc(N)c2cc1OC,0,99.9,0,0
COc1cc(/C=C2\C(=O)N(CCC#N)N=C2C)ccc1OCC(=O)Nc1ccccc1,0,60,0,0
CCN(CC)Cc1cc(NC2=NS(=O)(=O)c3ccccc32)ccc1OC(=O)C(C)C,0,99,0,0
O=C(O)C1CC=CCC1C(=O)Nc1ccccc1 (centres undefined),0,0,0,0
O=C(N/C=C\n1cnc2cc(C(F)(F)F)ccc21)c1ccc([N+](=O)[O-])cc1,-,-,0,-
O=[N+]([O-])c1cc([N+](=O)[O-])c(N2CCCCCC2)cc1NCCO,0,0,0,80
C/C(=N\N=C\c1ccccc1)c1nnn(-c2nonc2N)c1C,0,0,0,0
C=CCn1nc(-c2ccccc2)c(N2CCCCC2)cc1=O,0,0,0,0
O=C1C2C3C=CC(C4CC34)C2C(=O)N1c1ccc2c(c1)OCO2 (centres undefined),0,0,0,0
Cc1nn(CCCC(=O)Nc2cc(Oc3ccccc3)cc([N+](=O)[O-])c2)c(C)c1[N+](=O)[O-],0,99,0,0
CCOc1ccccc1NC(=O)Cn1nnc(-c2ccc(OCC)c(OCC)c2)n1,0,0,87,0
O=C(Nc1ccc(-c2nc3ccccc3[nH]2)cc1)c1ccc(N2C(=O)CCC2=O)cc1,0,50,0,0
COC(=O)c1cnn2c1C(=O)N(Cc1cccs1)CC2,0,0,0,0
Nc1cc(C(=O)c2ccccc2)ccc1[N+](=O)[O-],0,0,0,0
CN(C)c1ccc(NC2=C(Cl)C(=O)c3ccccc3C2=O)cc1,0,0,94.8,0
Cc1ccc(Oc2cc(NC(=O)CCCn3nc([N+](=O)[O-])cc3C)cc([N+](=O)[O-])c2)cc1,0,95,73,0
COC(=O)c1cc(N2C(=O)C3C(C2=O)C2(C)C=CC3(C)O2)ccc1Cl (centres undefined),0,0,75,0
COc1ccc(-c2nc(C#N)c(NCCc3ccccc3)o2)cc1,0,0,90,0
CCOc1ccccc1CN(CCc1ccc2c(c1)OCO2)Cc1ccccn1,0,82,0,0
O=C(Nc1cccn(Cc2cccc(F)c2)c1=O)NC1CCCCC1,0,83,0,0
S=c1[nH]c(-c2ccccc2)cn1/N=C/c1cccc2ccccc12,0,0,0,75
O=C(Nc1nc(-c2ccc3ccccc3c2)cs1)C1CCN(S(=O)(=O)c2cccs2)CC1,0,91,0,0
O=S(=O)(c1cccc(C(F)(F)F)c1)N1CCN(C(=S)NC2CC2)CC1,0,55,0,0
CCc1ccccc1NC(=O)c1ccc(NCCc2ccccc2)c([N+](=O)[O-])c1,0,67,0,0
O=C(CSc1ncccn1)Nc1ncc(C(F)(F)F)cc1Cl,0,0,0,0
SMILES,Arbovirus anti,L major viab,CHOP inh,WT yeast gro inh
CCCOc1cccc(C2C(C(=O)c3cccs3)=C(O)C(=O)N2Cc2cccnc2)c1 (centres undefined),-,-,0,-
CN(C(=O)Nc1ccc(Cl)c(Cl)c1)c1ccccc1C(=O)O,0,0,0,72
COc1ccc(OC)c(NC(=O)c2ccc(NC(C)=O)cc2)c1,0,0,0,0
CCOCCCNc1ccc(N2C(=O)C3CCCCC3C2=O)cc1[N+](=O)[O-] (centres undefined),0,0,0,0
CC(/C=C/c1cccc([N+](=O)[O-])c1)=N\NC(=O)c1ccncc1,0,55,0,0
Cc1nn(-c2ccccc2)c(N2CCCC2)c1/C=N/n1cnc2scc(-c3ccccc3)c2c1=O,0,56.4,0,0
Cc1ccc(CNC(=O)C2CCCN(C(=O)N(C)C)C2)cc1 (centres undefined),0,86.3,0,0
CCOc1ccccc1NC(=O)CCn1cccc1,0,0,0,0
CCOC(=O)C1=C(C)Nc2sc(C(=O)c3ccc(F)cc3)c(N)c2C1c1ccc(C(=O)OC)cc1 (centres undefined),0,91,0,87
CCN1CCN(c2cc(C)c3cc(NC(=S)N4CCCC(C)C4)ccc3n2)CC1 (centres undefined),0,96,0,0
Cc1ccc(OCc2nnc(NC(=O)c3cccnc3)s2)cc1,-,-,0,-
CCC1(C)N=C(N)Nc2nc3cc(C)c(C)cc3n21 (centres undefined),-,-,0,-
Cc1cccc(NC(=O)c2sc3nc4c(c(-c5cccs5)c3c2N)CN(C)CC4)c1,0,56,0,0
COc1ccc(S(=O)(=O)NC2CCCCC2)cc1C,0,0,82.9,0
O=C(CCNC(=O)c1ccccc1Cl)Nc1nc(-c2ccc3ccccc3c2)cs1,0,80,0,0
Cc1ccc(-c2n[nH]c(=S)n2/N=C/C=C\c2ccccc2[N+](=O)[O-])cc1,0,0,91,-
CCOC(=O)C(C)(C)N(Cc1ccc(C)cc1)S(=O)(=O)c1ccc(Cl)c([N+](=O)[O-])c1,0,100,0,0
Cc1cccc(NC(=O)c2cc3n(n2)C(C(F)(F)F)CC(c2ccc4c(c2)OCO4)N3)c1 (centres undefined),0,0,71.0,67.3
Cc1cc(N)n(-c2ncnc3scc(-c4ccc(Cl)cc4)c23)n1,0,0,0,0
CN1CCN(c2ccc(CNS(=O)(=O)c3ccc(Cl)cc3)cc2)CC1,-,-,0,-
O=C(CCN1C(=O)c2cccc3cccc(c23)C1=O)N1CCOCC1,0,0,0,0
O=C(Nc1cc(-c2ccccc2)[nH]n1)c1ccc(Cl)cc1,-,-,0,-
Oc1cccc(NC(=S)N=Nc2c(O)[nH]c3ccccc23)c1,-,-,0,-
Cc1ccc(C(=O)CC2C(=O)N(c3ccccc3)C(=S)N2c2ccccc2)cc1 (centres undefined),0,59,0,0
Cc1ccc(CNC(=O)c2cc(COc3c(F)cccc3F)on2)s1,0,0,0,0
SMILES,Arbovirus anti,L major viab,CHOP inh,WT yeast gro inh
CCOc1ccc(C2CC(=O)N(Nc3ccc([N+](=O)[O-])cc3[N+](=O)[O-])C2=O)cc1 (centres undefined),-,-,0,-
COC(=O)c1cc2c(ccn2-c2ccc(F)cc2)n1CC(C)C,0,98,0,0
O=C(NCCSCc1ccc(Cl)cc1Cl)c1ccc(CN2CCOCC2)cc1,0,89,0,0
Cc1cccnc1NC(=O)c1csnn1,-,-,0,-
CCCCCCCCCCCCOC(=O)C[N+](C)(C)C,-,-,0,-
COc1ccc(F)cc1C(=O)C1CCCN(Cc2cccn2-c2ccccn2)C1 (centres undefined),0,63,0,0
COc1cc(COCC(O)CN2CCc3ccccc3C2)cc(OC)c1OC (centres undefined),0,0,0,0
CC(C)Oc1ccc2ccccc2c1C=O,0,0,0,0
CC(=O)c1cccc(NC(=O)c2ccc(C)o2)c1,0,0,0,0
CCNC(=O)NC(=O)C(C)OC(=O)CCCSc1nc2ccccc2s1 (centres undefined),0,64,0,0
COc1ccc(C(=O)COc2cccc(NC(=O)c3ccco3)c2)cc1,0,58.9,0,0
COC(=O)c1ccccc1NC(=S)NC(NC(=O)c1ccco1)C(Cl)(Cl)Cl (centres undefined),0,0,0,0
COc1ccc(NCC(=O)n2c(C)c(C)c3ccccc32)cc1OC,-,-,0,-
CCN(CC)c1ccc(S(=O)(=O)N2CCOCC2)cc1NC(=O)CN1CCN(Cc2ccccc2)CC1,-,-,0,-

# Screening results as filed in PubChem.
